The panel holds about 79,000 compounds, 15% with a hit somewhere; the sample as a whole holds those more often. A number with no mark means an inactive call. Calls of active or inactive are those of the source. Rule as the data show it: active = growth inhibition above about 70%; inactive = the rest.
Experiment: NCI Yeast Anticancer Drug Screen. Data for the mlh1 rad18 strain (AID 175)
Conditions: S. cerevisiae mlh1 rad18 strain growth inhibition, hits give high values
Description: Growth inhibition of yeast strains with defined genetic alterations is measured as a screen for potential anti-cancer activity. Selected strains with alterations in DNA damage repair or cell cycle control were exposed to compounds and growth inhibition was measured relative to vehicle treated controls. The strain used in this assay is mlh1 rad18

[1] = at 5.0 µM (retest, dose inferred, filed as 0.5)
[2] = at 50.0 µM (retest, dose inferred, filed as 5.0)

Row | SMILES | growth inhibition [1] [%] | growth inhibition [2] | growth inhibition (at 50.0 µM)
1 | COc1ccc(/C=C/c2c[n+]([O-])ccc2[N+](=O)[O-])cc1 | 46 | 96% (active) | 98% (active)
2 | O=C1Nc2ccccc2/C1=C/c1ccc(Cl)c(Cl)c1 | 5 | 89% (active) | 78% (active)
3 | CCOC(=O)[C@]12CCC[C@@]1(O)NC(=O)c1cnccc12 | 0 | 97% (active) | 97.3% (active)
4 | Cc1nc(N)sc1N=Nc1cccc(Cl)c1Cl | 21 | 79% (active) | 84.2% (active)
5 | Cn1c(N)c(N=Nc2ccc(S(N)(=O)=O)cc2)c(=O)n(C)c1=O | 5 | 10% | -9.4%
6 | COc1cc(/C=C(/C)C[N+](=O)[O-])ccc1O | 25 | 99% (active) | 99.5% (active)
7 | CCCc1cc(=O)oc2c3c(c4c(c12)OC(C)(C)C=C4)O[C@@H](C)[C@H](C)[C@H]3O | 1 | 93% (active) | 95.1% (active)
8 | CCCCCCCCC(C)c1ccccc1O (configuration not stated) | -151 | 97% (active) | 99.4% (active)
9 | O=S=C(c1ccccc1)N(Cc1ccccc1)Cc1ccccc1 | 1 | 95% (active) | 94.2% (active)
10 | O=C(O)Cc1nc2ccccc2[nH]1 | 2 | 99% (active) | 3.05%
11 | COc1ccccc1/C=C\C(=O)c1ccccc1 | 2 | 98% (active) | 98.8% (active)
12 | NS(=O)(=O)c1ccc(NC(=S)/N=C\C(C(=O)c2ccccc2)=C(\O)c2ccccc2)cc1 | 10 | -7% | 2.15%
13 | CCCCCCCCCCCCCC(=O)OCC[N+](C)(C)C | 34 | 98% (active) | 90.5% (active)
14 | COc1ccc2nc3cc(Cl)ccc3c(Nc3ccc(O)c(CNCCO)c3)c2c1 | -9 | 12% | 29.6%
